Compound activity deposited in PubChem by National Center for Advancing Translational Sciences (NCATS).
Sfp inh: Sfp phosphopantetheinyl transferase inhibition; Q9F4F7; Biochemical Sfp PPTase activity, qHTS; Potency, µM, for inactives: largest response in the series, negative = inhibition, actives largely listed as inhibitors; 3.5% of 310,000 active;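 note: the enzyme is Sfp with the accession as filed and its product quenches rhodamine fluorescence; 0% = enzyme reaction without inhibitor and -100% = no enzyme wells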
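Fluorescence-quenching assay: 15 nM Sfp-PPTase preincubated 15 min at room temperature with compound, then 5 uM rhodamine-CoA and 12.5 uM BHQ-2-labelled YbbR peptide added. Fluorescence (ex 525/em 598 nm) read at start and after 30 min; difference gives rate.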
HP1b binding inh: HP1-beta chromodomain-methylated histone interaction inhibition | Potency, µM (highest dose often 114 µM), for the others: at the highest dose activity change, negative = inhibition, most hits filed as inhibitors | AID 540317 | 0.56% of 390,000 active | AlphaScreen HP1-beta / biotin-H3K9me3 peptide binding; note: nearly all actives have a fitted effect of over 70% in size
Target sequence (P83916 whole entry, looked up): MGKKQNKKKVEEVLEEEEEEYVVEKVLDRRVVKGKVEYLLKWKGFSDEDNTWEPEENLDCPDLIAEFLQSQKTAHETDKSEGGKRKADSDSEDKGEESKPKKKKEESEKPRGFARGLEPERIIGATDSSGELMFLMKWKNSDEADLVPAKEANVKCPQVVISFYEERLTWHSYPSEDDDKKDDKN
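Compound inhibition of the preformed complex between 50 nM HP1-beta and 50 nM biotinylated H3K9me3 peptide was read by AlphaScreen. Buffer was PBS pH 7.4 with 0.01% Tween-20. Incubations ran 30 min at room temperature, with 10 ug/mL donor/acceptor beads.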
JMJD2A Tudor: blocks the human JMJD2A Tudor domain. Potency, µM (doses to about 114 µM), without a hit: top-dose activity change, negative = inhibition, usual class: inhibitors. O75164. AlphaScreen JMJD2A-Tudor / H3K4me3 peptide binding. AID 504339. 4.4% of 390,000 active; note: % is set by controls: 0 for no effect and ±100 for the full control effect; nearly all actives have a fitted effect of over 50% in size
BAZ2B inh: inhibitors of human BAZ2B bromodomain. Q9UIF8. AlphaScreen BAZ2B-H3K14Ac peptide displacement. Potency, µM (series often up to 114 µM), for inactives: at the highest dose activity change, negative = inhibition, most hits filed as inhibitors. 4.4% of 360,000 active. AID 504333; note: % is set by controls: 0 for no effect and ±100 for the full control effect; nearly all actives have a fitted effect of over 60% in size
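BAZ2B 50 nM plus b-H3(5-23)K14Ac 50 nM, PBS pH 7.4/0.01% Tween-20, 30 min RT; compound added (max 110 uM), 30 min RT; streptavidin donor/Ni-chelate acceptor beads 10 ug/mL final, 20 min dark; AlphaScreen read.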
G9a inh: blocks human histone lysine methyltransferase G9a; 8.8% of 350,000 active; G9a H3K9 monomethylation, AlphaScreen, 2 h; AID 504332; Q96KQ7; Potency, µM (titrated, usually from 102 µM), for inactives: top-dose activity, negative = inhibition, usual class: inhibitors; note: % is set by controls: 0 for no effect and ±100 for the full control effect; nearly all actives have a fitted effect of over 75% in size
Target sequence (Q96KQ7 913-1193 limits assumed): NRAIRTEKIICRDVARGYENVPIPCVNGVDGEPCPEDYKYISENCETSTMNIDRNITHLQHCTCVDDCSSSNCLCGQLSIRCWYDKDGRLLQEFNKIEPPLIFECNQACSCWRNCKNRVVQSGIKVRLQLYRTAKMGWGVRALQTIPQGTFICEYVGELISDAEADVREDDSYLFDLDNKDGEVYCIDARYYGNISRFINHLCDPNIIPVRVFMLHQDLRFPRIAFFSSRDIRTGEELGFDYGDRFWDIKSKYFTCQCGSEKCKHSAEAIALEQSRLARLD
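Readings reflect AlphaScreen signal from monomethyl-H3K9 antibody detection. HMT at 20 nM; substrate b-H3K9 500 nM; cofactor SAM 20 uM; 2 h RT reaction; compounds tested as titrations in qHTS with 15 min preincubation.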
12-LOX inh: blocks human arachidonate 12S-lipoxygenase. P18054. purified 12hLO, xylenol orange hydroperoxide absorbance. Potency, µM (highest dose often 108 µM), for inactives: at the top dose activity change, negative = inhibition, actives largely listed as inhibitors. 1.1% of 580,000 active. AID 1671190; note: % is set by controls: 0 for no effect and ±100 for the full control effect
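Hydroperoxide product was detected by ferrous iron/xylenol orange as the 573 to 405 nm absorbance ratio. Arachidonic acid at 40 uM (final) was turned over for 30 min at room temperature by 150 nM human 12hLO, pH 7.0 Hepes buffer, after 15 min compound preincubation.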
Active calls of the source: *; ? = inconclusive; nt = no result given; ! = not confirmed by another sample; [ ] = dose if it differs, or a comment. Rows were chosen to be rich in hits. Some 8.7% of all compounds tested hit in one or more screens of this group. Calls come from the whole dose curve; as a rule, active = well fitted curve in the direction sought with a large enough effect; inconclusive = small, poorly fitted or top-dose-only effect, or another doubt; inactive = no such curve, though single readings can be large; an effect the other way counts as inactive or inconclusive. Potency is the fitted concentration of half-maximal effect.

SMILES	Sfp inh	HP1b binding inh	JMJD2A Tudor	BAZ2B inh	G9a inh	12-LOX inh
CCCN1CC[C@@H]2c3cc(O)ccc3CC[C@@H]21	14%	45%	-7%	0%	6%[12.7 µM]	-22%
Cc1cc(C)cc(N2C(=O)NC(=O)/C(=C\c3cccn3-c3ccc(Cl)cc3)C2=O)c1	-1%	16%	-9%	-4%	-24%[59 µM]	297%
CCN1CCN(C(=O)Cc2coc3ccc4ccccc4c23)CC1	6%	-1%	-22%	-26%	50µM*	?
CC(C)CN1Cc2ccccc2-n2ccnc2C12CCN(C(=O)c1cccs1)CC2	nt	nt	nt	nt	nt	17%
COc1ccc(/C=C2\C(=O)NC(=O)N(Cc3ccccc3)C2=O)c(OC)c1OC	35µM*	17%	-14%	-16%	nt	?
O=C(Nc1ccccc1)N1[C@H]2CC[C@@H]1c1cncnc1C2	nt	nt	nt	nt	nt	6%
COc1ccc(NC(=O)N2C[C@@H]3C[C@@H](C2)c2cccc(=O)n2C3)c(OC)c1	6%	35%	-8%	-1%	3.5µM*	13%
Cc1ccsc1CNC(C)C(O)c1ccc(O)cc1 (stereo not given)	nt	nt	nt	nt	nt	-88%
COc1ccc(CNCCc2c[nH]c3ccccc23)c(OC)c1	nt	nt	nt	nt	nt	2%
O=C/C=C/c1ccccc1	8%	28%	-17%	nt	22%[59 µM]	1%
O=[N+]([O-])c1ccc(F)c([N+](=O)[O-])c1	15%	nt	nt	nt	?	nt
CN1C(=O)/C(=C/c2cccn2-c2ccc3ccccc3c2)C(=O)NC1=S	56µM*	-27%	?	45µM*	?	?
COc1cc2[nH]c(=O)n(-c3ccccc3)c(=O)c2cc1OC	22%	59%	-21%	2%	13%[59 µM]	0%
CC(C)CN1Cc2ccccc2-n2ccnc2C12CCN(C(=O)c1ccn[nH]1)CC2	nt	nt	nt	nt	nt	-1%
Cc1ncc2c(n1)C[C@@H]1CC[C@H]2N1C(=O)Nc1ccc(C)c(F)c1	nt	nt	nt	nt	nt	0%
CCOC(=O)c1cc(C)n(CCc2cnc[nH]2)c1C	-3%	-15%	?	56µM*	?	0%
Cc1ccc(N2CCN(CCc3ccccc3)CC2)cc1	-1%	-14%	?	50µM*	?	?
Cc1cccc2c1=NC(=O)/C(=C/c1c(O)[nH]c(=O)[nH]c1=O)C=2	50µM*	9%	-21%	?	10µM*	-28%
COc1cc2c(cc1OC)-c1c3c(cc4c1[C@@H](C2)N(C)CC4)OCO3	-6%	1%	?	-34%	-15%	-19%
COc1ccc(C(=O)NC(=S)N2C[C@H]3C[C@H](C2)c2cccc(=O)n2C3)cc1OC	?	38%	-35%	-9%	45µM*	?
COc1ccc(N2C(=O)/C(=C/c3cccs3)C(=O)NC2=S)cc1	8.9µM*	-17%	35µM*	-38%	7.1µM*	28µM*
CC(C)[C@@]1(NC(=O)[C@@H]2C[C@@H]3c4cccc5[nH]cc(c45)C[C@H]3N(C)C2)O[C@@]2(O)[C@@H]3CCCN3C(=O)[C@H](Cc3ccccc3)N2C1=O	79µM*!	5%	-31%	40µM*	?	?
CCCCCCC(=O)N/N=C/c1c(O)n(CCc2ccccc2)c(=O)[nH]c1=O	29%	35%	-19%	4%	-3%	167%
N#Cc1c(N)nc2c(c1-c1ccc(OCc3ccc(F)cc3)cc1)c(=O)nc1sccn12	nt	nt	nt	nt	nt	37%
CCCc1cc(C(=O)N2C[C@@H](c3ccc(F)cc3)[C@@H]3[C@H]2C2CCN3CC2)n[nH]1	nt	nt	nt	nt	nt	38%
SMILES	Sfp inh	HP1b binding inh	JMJD2A Tudor	BAZ2B inh	G9a inh	12-LOX inh
COc1cc(C)c(CNCCc2c[nH]c3ccccc23)cc1C	-17%	?	22µM*	40µM*	?	?
CCOc1ccc(CN(CCc2ccc3c(c2)OCO3)Cc2cc(OC)ccc2O)cc1	nt	?	22µM*	?	3.2µM*	?
Cc1ccc(NC(=O)COC(=O)CCc2c[nH]c3ccccc23)cc1[N+](=O)[O-]	?	-23%	?	?	40µM*	-1%
CN(C)CCc1nc2ccccc2c(=O)n1-c1ccccc1	13%	nt	nt	12%	-26%[12.7 µM]	nt
C=C(C)Cn1c(-c2cccs2)n[nH]c1=S	-16%	-11%	5.6µM*	-18%	14µM*	?
CCOc1cc2c(cc1OCC)-n1cccc1C(c1cccc(OCC)c1O)NC2 (stereo not given)	-8%	?	45µM*	?	45µM*	?
COc1cc2c(cc1OCc1ccccc1)NC(=O)C21CCN(C(=O)C2CCC2)CC1	nt	nt	nt	nt	nt	-16%[176 µM]
CC1CCCN(CC(=O)c2ccc(Cl)c(Cl)c2)C1 (stereo not given)	-5%	65%	-6%	?	25µM*	-14%
O=C1CC2(CCCC2)CC(=O)N1CCCCN1CCN(c2ncccn2)CC1	2%	40%	-3%	-2%	13µM*!	-12%
Cn1cccc1CN1CCCC2(CC(c3cccnc3)=NO2)C1 (stereo not given)	nt	nt	nt	nt	nt	3%[6.33 µM]
ClCCN1CCCC1	nt	nt	nt	nt	nt	-59%
